# Assay results published in article PMC7862700, “An all-to-all approach to the identification of sequence-specific readers for epigenetic DNA modifications on cytosine”.
# Assays:
# Experiment in all cases: DAPPL (digital affinity profiling via proximity ligation, sequencing); 10 mM Tris-HCl pH 7.5, 50 mM NaCl, 1 mM DTT, 4% glycerol, room temperature, 30 min; GST-TFs on glutathione beads, 16-mer random dsDNA library, 0.1% formaldehyde crosslink after washing; high values mean tight binding
# [1] = target: T1, FEV (Homo sapiens, UniProt Q99581 1-238); conditions: protein: recombinant; tags: N-terminal GST; dsDNA, one strand shown
# T1 sequence: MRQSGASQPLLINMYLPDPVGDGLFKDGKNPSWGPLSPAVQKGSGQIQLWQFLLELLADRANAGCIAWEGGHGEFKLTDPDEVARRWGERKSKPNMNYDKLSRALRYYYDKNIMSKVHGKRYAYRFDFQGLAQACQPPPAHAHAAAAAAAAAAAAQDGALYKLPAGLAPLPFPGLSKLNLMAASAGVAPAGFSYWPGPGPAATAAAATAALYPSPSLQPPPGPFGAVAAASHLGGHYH
# In short: (§1)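 GST fusions of human transcription factors were expressed in yeast and captured with glutathione beads. Once given DNA barcodes and pooled alongside a tag-only sample, they were incubated for 30 min at room temperature with 200 nmole of a random double-stranded 16-mer DNA library in Tris/NaCl/DTT/glycerol buffer, then washed, crosslinked (0.1% formaldehyde), proximity-ligated, PCR-amplified and sequenced on an Illumina NextSeq500. The binding signal of each hexamer is its read frequency for a factor divided by its frequency for the tag-only sample.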
# [2] = target: ETV5 (Homo sapiens, UniProt P41161 1-510); conditions: protein: recombinant; tags: N-terminal GST; dsDNA, one strand shown
# Sequence of ETV5 (P41161 whole entry): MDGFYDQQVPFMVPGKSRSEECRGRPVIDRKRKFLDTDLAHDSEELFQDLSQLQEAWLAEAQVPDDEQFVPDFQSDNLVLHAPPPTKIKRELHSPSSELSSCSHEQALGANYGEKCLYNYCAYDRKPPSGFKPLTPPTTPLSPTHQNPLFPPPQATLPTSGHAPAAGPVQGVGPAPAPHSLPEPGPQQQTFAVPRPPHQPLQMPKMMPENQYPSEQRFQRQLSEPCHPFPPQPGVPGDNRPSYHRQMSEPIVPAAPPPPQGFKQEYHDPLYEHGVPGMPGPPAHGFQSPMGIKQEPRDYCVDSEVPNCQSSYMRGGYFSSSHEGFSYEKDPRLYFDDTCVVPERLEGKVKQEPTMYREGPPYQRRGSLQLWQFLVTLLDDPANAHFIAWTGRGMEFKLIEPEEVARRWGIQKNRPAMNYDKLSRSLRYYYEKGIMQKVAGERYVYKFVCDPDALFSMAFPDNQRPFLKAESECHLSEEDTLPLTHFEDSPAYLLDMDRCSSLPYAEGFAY
# In short: as §1
# [3] = target: HSF1 (Homo sapiens, UniProt Q00613 1-529); conditions: protein: recombinant; tags: N-terminal GST; chain copies: 3; dsDNA, one strand shown
# Sequence of HSF1 (Q00613 whole entry): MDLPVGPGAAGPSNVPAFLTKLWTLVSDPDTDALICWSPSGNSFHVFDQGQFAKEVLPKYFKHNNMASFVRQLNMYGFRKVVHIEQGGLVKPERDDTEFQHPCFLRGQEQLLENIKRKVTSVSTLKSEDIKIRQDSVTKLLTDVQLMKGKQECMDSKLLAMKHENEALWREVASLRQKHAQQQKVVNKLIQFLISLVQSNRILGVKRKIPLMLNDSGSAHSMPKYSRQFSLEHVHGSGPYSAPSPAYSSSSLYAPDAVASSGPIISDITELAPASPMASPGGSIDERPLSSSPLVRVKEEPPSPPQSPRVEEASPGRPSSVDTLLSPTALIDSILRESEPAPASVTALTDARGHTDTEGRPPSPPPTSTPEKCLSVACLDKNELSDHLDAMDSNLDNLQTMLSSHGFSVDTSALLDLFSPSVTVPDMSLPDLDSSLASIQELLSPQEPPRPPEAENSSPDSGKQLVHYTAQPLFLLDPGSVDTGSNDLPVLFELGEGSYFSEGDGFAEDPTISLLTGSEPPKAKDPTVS
# In short: as §1
# [4] = target: T2, SPIC (Homo sapiens, UniProt Q8N5J4 1-248); conditions: protein: recombinant; tags: N-terminal GST; dsDNA, one strand shown
# T2 sequence: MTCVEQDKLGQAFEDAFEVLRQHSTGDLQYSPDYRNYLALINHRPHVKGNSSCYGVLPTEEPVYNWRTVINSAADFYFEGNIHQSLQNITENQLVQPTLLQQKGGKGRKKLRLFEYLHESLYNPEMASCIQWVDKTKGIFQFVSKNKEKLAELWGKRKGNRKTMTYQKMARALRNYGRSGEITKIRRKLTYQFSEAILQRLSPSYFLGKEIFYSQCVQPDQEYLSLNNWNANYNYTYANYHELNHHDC
# In short: as §1
# [5] = target: ELF4 (Homo sapiens, UniProt Q99607 1-663); conditions: protein: recombinant; tags: N-terminal GST; dsDNA, one strand shown
# Sequence of ELF4 (Q99607 whole entry): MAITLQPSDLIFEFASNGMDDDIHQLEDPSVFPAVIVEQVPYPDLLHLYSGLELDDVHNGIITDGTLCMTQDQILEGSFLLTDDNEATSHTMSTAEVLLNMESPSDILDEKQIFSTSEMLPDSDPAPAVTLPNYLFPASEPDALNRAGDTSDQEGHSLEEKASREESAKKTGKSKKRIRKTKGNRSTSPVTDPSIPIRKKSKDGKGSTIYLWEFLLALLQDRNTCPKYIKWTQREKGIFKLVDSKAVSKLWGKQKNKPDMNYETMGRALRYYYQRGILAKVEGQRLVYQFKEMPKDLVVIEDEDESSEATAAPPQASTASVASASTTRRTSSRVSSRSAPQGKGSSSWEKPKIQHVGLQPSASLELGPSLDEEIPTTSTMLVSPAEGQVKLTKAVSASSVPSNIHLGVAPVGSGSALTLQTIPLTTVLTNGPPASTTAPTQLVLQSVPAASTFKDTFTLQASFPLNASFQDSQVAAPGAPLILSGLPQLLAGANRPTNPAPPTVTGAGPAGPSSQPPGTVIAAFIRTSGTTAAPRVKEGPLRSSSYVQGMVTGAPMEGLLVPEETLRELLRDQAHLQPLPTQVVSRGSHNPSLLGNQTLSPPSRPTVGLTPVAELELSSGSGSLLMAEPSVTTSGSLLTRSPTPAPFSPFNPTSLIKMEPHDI
# In short: as §1
# [6] = target: T3, ELK4 (Homo sapiens, UniProt P28324-2 1-405); conditions: protein: recombinant; tags: N-terminal GST; dsDNA, one strand shown
# T3 sequence: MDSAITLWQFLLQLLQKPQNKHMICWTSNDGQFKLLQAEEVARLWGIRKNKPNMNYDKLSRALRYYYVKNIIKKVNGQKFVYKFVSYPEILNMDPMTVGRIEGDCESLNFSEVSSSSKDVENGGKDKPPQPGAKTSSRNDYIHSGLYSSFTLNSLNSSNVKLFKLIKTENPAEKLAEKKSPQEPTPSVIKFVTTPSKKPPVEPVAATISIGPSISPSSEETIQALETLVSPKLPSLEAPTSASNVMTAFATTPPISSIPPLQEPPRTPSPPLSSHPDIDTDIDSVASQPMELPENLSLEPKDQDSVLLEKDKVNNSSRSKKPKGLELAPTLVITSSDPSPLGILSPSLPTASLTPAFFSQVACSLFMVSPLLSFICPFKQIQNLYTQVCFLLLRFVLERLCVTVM
# In short: as §1
# [7] = target: T4, ETV2 (Homo sapiens, UniProt O00321 1-342); conditions: protein: recombinant; tags: N-terminal GST; dsDNA, one strand shown
# T4 sequence: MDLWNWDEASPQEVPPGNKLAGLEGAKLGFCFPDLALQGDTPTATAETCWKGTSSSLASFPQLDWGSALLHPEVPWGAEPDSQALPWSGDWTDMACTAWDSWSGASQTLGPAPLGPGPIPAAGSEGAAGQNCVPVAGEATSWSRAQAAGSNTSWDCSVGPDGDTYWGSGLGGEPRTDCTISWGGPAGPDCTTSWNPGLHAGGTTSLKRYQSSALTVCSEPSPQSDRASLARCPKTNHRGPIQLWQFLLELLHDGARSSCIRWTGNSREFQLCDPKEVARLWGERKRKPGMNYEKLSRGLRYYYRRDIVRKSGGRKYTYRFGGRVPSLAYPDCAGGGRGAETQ
# In short: as §1
# [8] = target: T5, ELF3 (Homo sapiens, UniProt P78545 1-371); conditions: protein: recombinant; tags: N-terminal GST; dsDNA, one strand shown
# T5 sequence: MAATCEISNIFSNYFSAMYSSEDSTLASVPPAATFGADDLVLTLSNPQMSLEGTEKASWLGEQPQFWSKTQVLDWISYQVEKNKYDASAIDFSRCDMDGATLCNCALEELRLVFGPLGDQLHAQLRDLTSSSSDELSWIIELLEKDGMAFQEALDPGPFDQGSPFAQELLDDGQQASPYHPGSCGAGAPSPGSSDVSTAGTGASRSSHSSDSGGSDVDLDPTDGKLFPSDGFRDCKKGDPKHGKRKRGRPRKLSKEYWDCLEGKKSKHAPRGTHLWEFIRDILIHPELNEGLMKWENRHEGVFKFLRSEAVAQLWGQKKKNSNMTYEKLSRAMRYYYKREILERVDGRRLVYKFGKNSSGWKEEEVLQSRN
# In short: as §1
# [9] = target: CRX (Homo sapiens, UniProt O43186 1-299); conditions: protein: recombinant; tags: N-terminal GST; dsDNA, one strand shown
# Sequence of CRX (O43186 whole entry): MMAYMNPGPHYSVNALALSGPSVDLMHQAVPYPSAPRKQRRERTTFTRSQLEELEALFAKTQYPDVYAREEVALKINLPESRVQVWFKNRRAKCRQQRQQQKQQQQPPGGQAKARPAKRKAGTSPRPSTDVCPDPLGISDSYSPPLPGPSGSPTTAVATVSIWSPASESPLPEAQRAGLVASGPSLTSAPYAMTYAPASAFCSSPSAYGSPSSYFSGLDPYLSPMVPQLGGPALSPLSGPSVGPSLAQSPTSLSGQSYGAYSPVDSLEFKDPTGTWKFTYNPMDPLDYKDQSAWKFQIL
# In short: as §1
# [10] = target: ETV1 (Homo sapiens, UniProt P50549 1-477); conditions: protein: recombinant; tags: N-terminal GST; dsDNA, one strand shown
# Sequence of ETV1 (P50549 whole entry): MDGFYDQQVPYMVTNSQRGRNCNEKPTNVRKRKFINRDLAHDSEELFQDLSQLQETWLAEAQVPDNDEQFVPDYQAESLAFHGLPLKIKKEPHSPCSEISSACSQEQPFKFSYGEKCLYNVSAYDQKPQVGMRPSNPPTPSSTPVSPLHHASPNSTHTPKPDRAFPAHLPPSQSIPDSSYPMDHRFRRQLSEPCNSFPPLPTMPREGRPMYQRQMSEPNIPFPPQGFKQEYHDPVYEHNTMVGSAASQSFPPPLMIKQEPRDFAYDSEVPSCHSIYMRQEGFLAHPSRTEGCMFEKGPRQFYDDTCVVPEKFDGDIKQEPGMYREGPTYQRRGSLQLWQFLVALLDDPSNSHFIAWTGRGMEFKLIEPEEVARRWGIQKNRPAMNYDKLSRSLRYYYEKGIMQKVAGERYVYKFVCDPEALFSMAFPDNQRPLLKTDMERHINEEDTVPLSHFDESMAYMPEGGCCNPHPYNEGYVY
# In short: as §1
# [11] = target: T6, ERF (Homo sapiens, UniProt P50548 1-548); conditions: protein: recombinant; tags: N-terminal GST; dsDNA, one strand shown
# T6 sequence: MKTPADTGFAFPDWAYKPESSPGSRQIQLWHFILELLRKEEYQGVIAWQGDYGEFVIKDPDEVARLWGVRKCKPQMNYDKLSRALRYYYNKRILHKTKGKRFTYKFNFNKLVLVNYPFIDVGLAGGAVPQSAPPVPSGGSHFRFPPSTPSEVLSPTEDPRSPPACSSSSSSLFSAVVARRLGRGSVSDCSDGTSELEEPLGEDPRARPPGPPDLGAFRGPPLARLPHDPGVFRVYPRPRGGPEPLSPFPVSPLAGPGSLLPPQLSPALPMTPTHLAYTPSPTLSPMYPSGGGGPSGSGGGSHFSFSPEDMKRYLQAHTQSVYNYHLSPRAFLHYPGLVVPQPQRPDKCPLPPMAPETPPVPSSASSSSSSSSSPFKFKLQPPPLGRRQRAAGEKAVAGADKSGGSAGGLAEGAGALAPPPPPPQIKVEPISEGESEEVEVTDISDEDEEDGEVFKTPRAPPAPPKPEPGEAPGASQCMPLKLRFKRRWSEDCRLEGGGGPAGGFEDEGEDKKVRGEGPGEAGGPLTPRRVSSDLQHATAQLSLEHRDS
# In short: as §1
# [12] = target: T7, ETV3L (Homo sapiens, UniProt Q6ZN32 1-361); conditions: protein: recombinant; tags: N-terminal GST; dsDNA, one strand shown
# T7 sequence: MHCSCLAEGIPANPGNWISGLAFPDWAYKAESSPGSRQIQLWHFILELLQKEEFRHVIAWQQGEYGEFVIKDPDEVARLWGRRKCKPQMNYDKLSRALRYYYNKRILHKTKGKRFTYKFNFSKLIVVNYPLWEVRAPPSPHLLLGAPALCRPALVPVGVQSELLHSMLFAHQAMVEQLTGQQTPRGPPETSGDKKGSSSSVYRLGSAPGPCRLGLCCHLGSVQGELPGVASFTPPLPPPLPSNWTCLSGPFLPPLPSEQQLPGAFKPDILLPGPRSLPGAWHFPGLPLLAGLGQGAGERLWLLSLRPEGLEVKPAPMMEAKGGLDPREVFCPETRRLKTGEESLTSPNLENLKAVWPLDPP
# In short: as §1
# [13] = target: T8, ETS2 (Homo sapiens, UniProt P15036 1-469); conditions: protein: recombinant; tags: N-terminal GST; dsDNA, one strand shown
# T8 sequence: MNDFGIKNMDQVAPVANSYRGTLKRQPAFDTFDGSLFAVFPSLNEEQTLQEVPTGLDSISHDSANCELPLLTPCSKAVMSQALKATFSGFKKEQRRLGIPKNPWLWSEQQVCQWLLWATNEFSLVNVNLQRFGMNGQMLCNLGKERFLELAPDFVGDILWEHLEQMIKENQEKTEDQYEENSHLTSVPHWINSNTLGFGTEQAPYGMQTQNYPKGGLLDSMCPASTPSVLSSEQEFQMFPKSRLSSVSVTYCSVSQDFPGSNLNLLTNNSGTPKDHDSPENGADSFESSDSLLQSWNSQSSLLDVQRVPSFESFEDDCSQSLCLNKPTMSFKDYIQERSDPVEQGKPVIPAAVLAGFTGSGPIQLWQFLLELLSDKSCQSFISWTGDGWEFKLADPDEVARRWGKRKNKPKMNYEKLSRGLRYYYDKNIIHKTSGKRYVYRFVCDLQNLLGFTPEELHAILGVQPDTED
# In short: as §1
# [14] = target: T9, SPDEF (Homo sapiens, UniProt O95238 1-335); conditions: protein: recombinant; tags: N-terminal GST; dsDNA, one strand shown
# T9 sequence: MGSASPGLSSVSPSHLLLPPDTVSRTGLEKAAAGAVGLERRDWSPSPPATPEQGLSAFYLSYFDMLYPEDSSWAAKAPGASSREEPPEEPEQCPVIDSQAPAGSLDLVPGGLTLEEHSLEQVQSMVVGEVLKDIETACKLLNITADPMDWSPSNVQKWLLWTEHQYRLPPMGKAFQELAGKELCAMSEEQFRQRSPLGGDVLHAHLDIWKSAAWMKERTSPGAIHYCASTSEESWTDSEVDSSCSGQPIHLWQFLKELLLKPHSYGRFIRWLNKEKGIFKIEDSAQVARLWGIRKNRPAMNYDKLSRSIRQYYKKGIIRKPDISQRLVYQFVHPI
# In short: as §1
# [15] = target: T10, ETV7 (Homo sapiens, UniProt Q9Y603 1-341); conditions: protein: recombinant; tags: N-terminal GST; dsDNA, one strand shown
# T10 sequence: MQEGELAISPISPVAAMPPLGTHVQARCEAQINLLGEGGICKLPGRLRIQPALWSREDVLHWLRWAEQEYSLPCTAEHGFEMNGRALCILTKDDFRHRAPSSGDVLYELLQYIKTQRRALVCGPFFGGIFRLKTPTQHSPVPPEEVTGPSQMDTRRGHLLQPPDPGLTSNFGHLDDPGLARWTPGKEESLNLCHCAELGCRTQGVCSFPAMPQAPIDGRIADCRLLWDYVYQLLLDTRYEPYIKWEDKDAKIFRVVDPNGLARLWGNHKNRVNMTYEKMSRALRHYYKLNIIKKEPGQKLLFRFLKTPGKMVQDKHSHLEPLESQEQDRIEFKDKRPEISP
# In short: as §1
# [16] = target: T11, ELF5 (Homo sapiens, UniProt Q9UKW6-2 1-255); conditions: protein: recombinant; tags: N-terminal GST; dsDNA, one strand shown
# T11 sequence: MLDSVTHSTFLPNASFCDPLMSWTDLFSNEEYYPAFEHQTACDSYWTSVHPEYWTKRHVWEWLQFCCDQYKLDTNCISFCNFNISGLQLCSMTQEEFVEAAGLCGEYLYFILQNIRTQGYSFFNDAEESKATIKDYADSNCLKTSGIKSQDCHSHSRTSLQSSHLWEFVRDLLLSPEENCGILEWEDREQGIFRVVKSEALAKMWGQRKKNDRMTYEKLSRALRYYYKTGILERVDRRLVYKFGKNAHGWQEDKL
# In short: as §1
# [17] = target: T12, ETV3 (Homo sapiens, UniProt P41162-2 1-143); conditions: protein: recombinant; tags: N-terminal GST; dsDNA, one strand shown
# T12 sequence: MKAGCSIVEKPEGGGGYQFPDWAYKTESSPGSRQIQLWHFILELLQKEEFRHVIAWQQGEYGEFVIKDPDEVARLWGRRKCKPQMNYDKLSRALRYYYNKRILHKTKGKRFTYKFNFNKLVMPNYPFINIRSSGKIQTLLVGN
# In short: as §1
# [18] = target: ETV6 (Homo sapiens, UniProt P41212 1-452); conditions: protein: recombinant; tags: N-terminal GST; dsDNA, one strand shown
# Sequence of ETV6 (P41212 whole entry): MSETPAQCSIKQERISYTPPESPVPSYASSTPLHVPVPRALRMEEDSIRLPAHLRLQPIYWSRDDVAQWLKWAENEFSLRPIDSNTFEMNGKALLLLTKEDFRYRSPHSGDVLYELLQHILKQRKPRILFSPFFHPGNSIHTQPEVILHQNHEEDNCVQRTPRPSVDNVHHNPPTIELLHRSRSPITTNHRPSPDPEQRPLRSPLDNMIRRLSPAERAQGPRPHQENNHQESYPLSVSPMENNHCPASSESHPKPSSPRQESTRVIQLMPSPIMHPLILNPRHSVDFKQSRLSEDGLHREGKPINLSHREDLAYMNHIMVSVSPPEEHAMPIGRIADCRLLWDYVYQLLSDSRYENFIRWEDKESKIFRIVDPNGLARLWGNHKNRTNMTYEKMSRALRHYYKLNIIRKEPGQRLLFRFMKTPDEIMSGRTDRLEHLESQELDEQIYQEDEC
# In short: as §1
sequence,measurement,setting,value
AAGTCC,binding signal,[1],"1.34 fold enrichment (6-mer frequency, TF over GST control)"
same,binding signal,[2],"1.28 fold enrichment (6-mer frequency, TF over GST control)"
same,binding signal,[3],"1.08 fold enrichment (6-mer frequency, TF over GST control)"
same,binding signal,[4],"1.3 fold enrichment (6-mer frequency, TF over GST control)"
same,binding signal,[5],"1.19 fold enrichment (6-mer frequency, TF over GST control)"
same,binding signal,[6],"1.25 fold enrichment (6-mer frequency, TF over GST control)"
same,binding signal,[7],"1.19 fold enrichment (6-mer frequency, TF over GST control)"
same,binding signal,[8],"1.3 fold enrichment (6-mer frequency, TF over GST control)"
same,binding signal,[9],"1.19 fold enrichment (6-mer frequency, TF over GST control)"
same,binding signal,[10],"1.26 fold enrichment (6-mer frequency, TF over GST control)"
same,binding signal,[11],"1.08 fold enrichment (6-mer frequency, TF over GST control)"
same,binding signal,[12],"1.21 fold enrichment (6-mer frequency, TF over GST control)"
same,binding signal,[13],"1.27 fold enrichment (6-mer frequency, TF over GST control)"
same,binding signal,[14],"1.4 fold enrichment (6-mer frequency, TF over GST control)"
same,binding signal,[15],"1.23 fold enrichment (6-mer frequency, TF over GST control)"
same,binding signal,[16],"1.34 fold enrichment (6-mer frequency, TF over GST control)"
same,binding signal,[17],"1.37 fold enrichment (6-mer frequency, TF over GST control)"
same,binding signal,[18],"1.2 fold enrichment (6-mer frequency, TF over GST control)"
